Compound activity (PubChem)
TRHR agonist: agonists of human TRH receptor. activation, % at 2 µM. TRHR cells, calcium flux fluo-8, FDSS agonist mode. P34981. 0.18% of 360,000 active
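Steps: seed TRHR cells overnight; add fluo-8 no-wash Ca dye, RT 30 min–1.5 h; record 10 s baseline; pin-transfer compounds; monitor fluorescence 1 cycle/s for the agonist window. Calcium increases flag candidate agonists.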
TRHR PAM: allosteric enhancers of human TRH receptor | 0.66% of 360,000 active | AID 493056 | TRHR cells, fluo-8 calcium fluorescence, EC20 TRH enhancement | enhancement, % at 2 µM; in the data active = enhancement above about 30%
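Enhancer read-out: after compound pinning and an initial kinetic agonist-mode read, an EC20 of TRH (10 nM final) was injected and fluo-8 calcium signal (Ex 480/Em 530) followed at 1 s/cycle for 100 cycles in TRHR-expressing cells.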
D1 potentiator: human D1 dopamine receptor positive modulation; HEK293 TREx D1 cells, calcium flux, dopamine EC20 potentiation; 0.036% of 360,000 active; potentiation, % at 10 µM; in the data active = potentiation above about 30%
Target sequence (P21728 whole entry, looked up): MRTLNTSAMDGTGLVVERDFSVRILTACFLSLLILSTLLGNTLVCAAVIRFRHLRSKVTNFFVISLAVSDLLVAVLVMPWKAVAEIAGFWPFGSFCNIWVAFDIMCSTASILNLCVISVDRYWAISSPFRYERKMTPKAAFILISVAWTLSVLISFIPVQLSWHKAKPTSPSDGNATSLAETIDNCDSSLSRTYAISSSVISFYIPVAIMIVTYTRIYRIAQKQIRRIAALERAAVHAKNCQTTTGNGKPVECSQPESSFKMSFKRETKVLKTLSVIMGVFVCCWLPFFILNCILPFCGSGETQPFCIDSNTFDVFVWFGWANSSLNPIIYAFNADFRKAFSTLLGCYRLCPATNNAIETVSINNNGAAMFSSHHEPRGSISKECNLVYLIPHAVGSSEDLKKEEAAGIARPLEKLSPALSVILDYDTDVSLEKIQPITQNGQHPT
D1 ag: human D1 receptor agonism | P21728 | HEK293 T-REx D1 cells, calcium flux, agonist mode | activation, % at 2 µM | 1% of 360,000 active
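Inducible HEK293 T-REx D1 cells, force-coupled to calcium signalling, were plated at 4000 cells/well with tetracycline and held overnight at 30 C. After no-wash calcium dye loading, compound-evoked calcium rise over 180 s flagged agonists.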
D1 antagonist: human D1 dopamine receptor antagonism; HEK293 TREx D1 cells, calcium flux, dopamine EC80; active compounds read low; activity change, negative = inhibition, % at 10 µM; 3.2% of 360,000 active; in the data active = activity change below about -30%
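Tetracycline-induced HEK293 T-REx cells with force-coupled D1 receptor were loaded with a no-wash calcium dye. Compound was added after a 10 s baseline and read kinetically for 180 s; EC80 dopamine was then added and calcium flux followed another 180 s.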
Each line names hits and unclear results; the compound was inactive in the other large screens; ! = repeats disagree. Sampled rows, rich in hits. Any-hit rate of the full collection: about 4.6%. Rule as the data show it, unless noted: active = activation above about 30%; inactive = the rest.

CC(C)C(=O)NC1CC(=O)N(c2ccc3c(c2)OCCO3)C1 (stereo unspecified)	none (no result: D1 antagonist)
CC(CNC(=O)c1cc(-c2ccccc2)n[nH]1)c1ccccc1 (stereo unspecified)	D1 antagonist -51
O=C(NCCCN1CCOCC1)c1ccc(-n2nc(C(F)(F)F)cc2-c2cccs2)cc1	D1 ag 62
O=C(Cc1ccc(S(=O)(=O)N2CCOCC2)s1)Nc1cc(C(F)(F)F)ccc1N1CCCC1	none
O=C(O)/C=C/C(=O)Nc1cccc(C(F)(F)F)c1	none
C/C(CC(=O)Nc1cccc(Cl)c1Cl)=N\NC(=O)c1ccccc1C	D1 antagonist -43
O=C(/C=C/c1cn(CC(O)CN2CCCCCC2)c2ccccc12)c1ccc(Br)cc1 (stereo unspecified)	D1 ag 45
Cc1cccc(-n2c(SCC(=O)N3CCCC3)nc3n[nH]c(C)c3c2=N)c1	TRHR PAM 40.1
Cc1[nH][nH]c(=O)c1C(c1ccc(-c2ccc(Cl)cc2Cl)o1)c1c(C)[nH][nH]c1=O	D1 ag 55
CCOC(=O)c1ccc(NC(=O)N2CCOc3ccccc32)cc1	D1 antagonist -30
Cc1nc(N2CCOCC2)c(C#N)c(C)c1Br	none
COc1ccc(CN(C)C(=O)c2ccc(OCC(=O)Nc3cccc(C(F)(F)F)c3)c(OC)c2)c(OC)c1	none
COc1ccc(C)cc1NC(=O)c1cc(S(=O)(=O)NCCC2=CCCCC2)ccc1F	none
Cc1cc(=O)[nH]c2nnc(SCC(=O)Nc3ccc(F)cc3F)n12	none (no result: D1 antagonist)
Cc1ccccc1CS(=O)(=O)Cc1ccc(C(=O)NCCc2ccc(Cl)cc2)o1	none
Cc1ccc(NC(=O)CN2C(=O)C(c3ccc(C)cc3)=NC23CCCCCC3)cc1	none
Nc1cc(C(Cl)=C(Cl)Cl)c(S(N)(=O)=O)cc1S(N)(=O)=O	D1 antagonist -33
CCC1C/C(=C\c2cc(OC)c(OC)cc2OC)C(=O)/C(=C/c2cc(OC)c(OC)cc2OC)C1 (stereo unspecified)	none
O=C(CCN1CCN(c2ccccc2)CC1)N/N=C/c1ccc([N+](=O)[O-])o1	D1 antagonist -43
Cn1c(=O)c2c(ncn2CC(COCc2ccccc2)OCc2ccccc2)n(C)c1=O (stereo unspecified)	D1 antagonist -55.2
Cc1cccc(Oc2ccc(NC(=O)C3=CC=CN4CCS(=O)(=O)N=C34)cc2)c1	D1 antagonist -36
O=C(NCCc1csc(-c2ccc(F)cc2)n1)c1cccc(F)c1	D1 antagonist -55
COc1cccc(-n2nc(C#N)c(Cl)cc2=O)c1	D1 antagonist -32
CCC1CCCCN1C(=O)c1cc(COc2ccc(-n3cncn3)cc2)on1 (stereo unspecified)	D1 antagonist -34
Cc1cc(C)cc(-n2c(C)cc(/C=N\NC(=O)COc3cccc4cccnc34)c2C)c1	D1 ag 45
CSc1ncc(C(=O)NCc2ccc(Cl)cc2)c(C(F)(F)F)n1	none
CCC1(c2ccccc2)NC(=O)N(CC(=O)N(CC(=O)Nc2ccccc2C(F)(F)F)Cc2ccco2)C1=O (stereo unspecified)	D1 ag 44
C[C@]12CCC(=O)C=C1C=C[C@@H]1[C@@H]2CC[C@@]2(C)[C@H]1CC[C@@]21CCC(=O)O1	D1 antagonist -34
CCCCOc1ccc(C(=O)N(Cc2ccc(N(C)C)cc2)Cc2ccco2)cc1	none
Cn1c(=O)oc2cc(S(=O)(=O)NCc3ccc(Cl)cc3)ccc21	D1 antagonist -37
COc1ccc2nc(C)cc(Nc3ccccc3O)c2c1	D1 antagonist -35
Cc1ccc(N2C(=O)/C(=C\c3ccc(C(C)C)cc3)N=C2SC2CCOC2=O)cc1 (stereo unspecified)	D1 antagonist -38
O=C(CSc1ccc(-c2ccc(Cl)cc2)nn1)N1CCCc2ccccc21	D1 antagonist -34
COC(=O)Nc1sc(C)nc1-c1ccccc1	none (no result: D1 potentiator, D1 ag, D1 antagonist)
CCCn1c(C)cc(C(=O)CSc2nc3nc(C)cc(C)n3n2)c1C	D1 antagonist -49
CCN1CCCC1CNC(=O)c1ccc(CS(=O)(=O)c2ccccc2C)o1 (stereo unspecified)	TRHR PAM 30.9
COc1ccnc(N2CCN(c3ccc(Cl)cc3)CC2)c1C#N	D1 antagonist -31
O=C(NC1CCN(C(=O)Nc2ccc(F)cc2)CC1)c1cccc(F)c1	none
COc1ccccc1OCCNC(=O)C1CCCCC1	D1 ag 34
CC(=O)Nc1ccc(S(=O)(=O)N2CCOCC2)cc1	none
O=C(Nc1ccc(C(=O)NCC2CCN(Cc3ccccc3F)CC2)cc1)C1=CSCCO1	none
CCNS(=O)(=O)c1ccc(NC(=O)Nc2ccccc2OC)cc1	none
C=CCc1ccccc1OCC(O)CN1CCN(c2ccc(OC)cc2)CC1 (stereo unspecified)	D1 antagonist -64
CCOC(=O)c1ccccc1NC(=O)CSc1ccc(-c2sc(-c3ccccc3)nc2C)nn1	none
Cc1cccc(OCc2ccc(-c3nc(C#N)c(N4CCC(C(N)=O)CC4)o3)o2)c1	none
CCOC(=O)c1c(NC(=O)CCCOc2ccccc2C)sc2c1CCC(C)C2 (stereo unspecified)	TRHR PAM 33
Cc1nnc(SCc2ccc(C(=O)O)cc2)s1	none
COc1ccc(-c2ccc(=O)n(CC(=O)NCC3COCCO3)n2)cc1 (stereo unspecified)	none
Cc1cccc(NC(=O)Cn2c(=O)n(CCC(=O)N3CCc4ccccc4C3)c(=O)c3ccccc32)c1	none
CC(=O)c1ccc(N2CCN(C(=O)c3cc4cc5cc(C)ccc5nc4s3)CC2)cc1	TRHR PAM 49
Cc1cc2c(s1)c1cnn(Cc3ccccc3F)c(=O)c1n2C(C)C	none
COc1ccc(CN/C(C)=C(/C#N)C(N)=O)cc1OC	D1 antagonist -66
CCCCN(C)CC(O)Cn1cc(/C=C/C(=O)c2ccc(OC)c(OC)c2)c2ccccc21 (stereo unspecified)	D1 ag 63
COc1ccc(-c2cn3nc(N4CCCC(C(=O)Nc5ccccc5OC)C4)sc3n2)cc1 (stereo unspecified)	none
O=C(NCc1cccc(F)c1)c1ccccc1NC(=O)c1nsc2ccccc12	none
O=C1COc2ccc(C(=O)COC(=O)CCSc3ccc(Cl)cc3)cc2N1	none
Cc1ccc(-n2nc3c(=O)n(CCCC(=O)NCCc4ccccc4)nc(C)c3c2C)cc1	none
CCC(C)n1c(SCc2ccc(F)cc2Cl)nc2ccsc2c1=O (stereo unspecified)	none
Cc1ccc(NC(=O)c2ccco2)c(OCc2cc(=O)n3cc(C)sc3n2)c1	none
